Experimental findings from PubChem BioAssay are described below.

The list shows a part of the results. Activity calls are given as the source filed them.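 How the source made its calls, unless noted: active means over 150 percent of DMSO response; inconclusive means yeast strain measured with under 70 events; inactive means the rest.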

Experiment [1] in a line: LAP4-GFP expression modulators in yeast, confirmation, cell-based, second cherry pick, flow cytometry (AID 2621;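 active means GFP signal as percent of the solvent control above about 150%, meaning raised reporter expression, limit read from the data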;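 further: ratio of well median GFP fluorescence to plate DMSO mean so 100% = DMSO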). The following applies: S. cerevisiae LAP4-GFP strain, 3 h, at 10 µM, stronger effect = higher value. (In general: In flow cytometry, cells or beads pass a laser one at a time.)
Experiment [2] in a line: modulators of MEP2-GFP levels in yeast, confirmation, S. cerevisiae, flow cytometry GFP, second cherry picks (AID 2622;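 active means GFP signal above 150% of the solvent control wells, that is a rise of more than half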;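 further: median channel GFP fluorescence of all gated yeast cells per well; ratio of median GFP to plate DMSO average so 100% = DMSO level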). The following applies: S. cerevisiae MEP2-GFP strain, 3 h, at 10 µM, stronger effect = higher value.
The nature of experiment [3]: RPL19A-GFP modulators in TOR pathway yeast, confirmation, cell-based, S. cerevisiae, flow cytometry, second cherry pick (AID 2623;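 active means under 65% GFP response relative to DMSO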;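 further: median GFP channel fluorescence per well over the all cells gate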). Conditions: S. cerevisiae RPL19A-GFP strain, 3 h, at 10 µM, stronger effect = lower value, 100% means same as DMSO wells.
Experiment [4] can be described thus: modulators of CIT2-GFP expression in yeast, confirmation, flow cytometry, second cherry pick, single plex (AID 2624;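 active means GFP response vs DMSO above about 150%, limit read from the data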;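 further: median green fluorescence per well over all gated yeast cells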). The following applies: S. cerevisiae CIT2-GFP strain, 3 h, at 10 µM, stronger effect = higher value, DMSO control wells read 100%.
The nature of experiment [5]: AGP1-GFP expression modulators, hit retest, confirmation, cell-based, flow cytometry, S. cerevisiae, cherry pick set 2 (AID 2643).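 Further: median GFP channel fluorescence over all cells without mother daughter split; sample median GFP divided by mean DMSO control so 100% equals DMSO.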 The following applies: S. cerevisiae AGP1-GFP strain, 3 h, at 10 µM, stronger effect = higher value.
A short description of experiment [6]: compound autofluorescence in yeast s288c, dose response, artefact control for yeast TOR pathway GFP screen, s288c strain (AID 2757;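 active means fluorescence span over the dose series, or activity score, above about 33, limit read from the data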;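 further: thousands of bead-calibrated equivalent soluble fluorophore molecules from median cell fluorescence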). Conditions: S. cerevisiae s288c, 520 nm autofluorescence, flow cytometry, 3 h; at 33 µM; stronger effect = higher value; zero means same as solvent-only cells.
Experiment [7] in a line: inhibitors of CD8+ T cell-vesicle binding, pilot screen, LFA-1/ICAM-1 modulator project, MLPCN validation set, flow cytometry (AID 2523;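 active means response below a set limit, under 55% cells CD8-positive and vesicle-bound, and CD8 cells' 90th-percentile brightness under 279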;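 on vesicle binding response: mean PE anti-B7-1 fluorescence of CD8+ cells relative to row control; 100% = QL9-loaded vesicles with DMSO vehicle in the same plate row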). Conditions: 2C mouse CD8+ T cells, at 7 µM, stronger effect = lower value; double positive events: measured here: CD8+/vesicle+ event percentage.
Experiment [8] can be described thus: superoxide lowering in aged yeast cells, pilot screen, validation compound set (AID 2706;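 active means superoxide response below 65% of plate, a cut near 3 SD across the whole screen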;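 further: yeast exposed to compound for one week at 30 degrees C before staining; 100% = mean of all compound wells on the same plate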). Conditions: S. cerevisiae aging, superoxide DHE fluorescence; at 10 µM, stronger effect = lower value.
Experiment [9] concerns the target Beta-adrenergic receptor kinase 1 (Homo sapiens) (UniProt P25098). As to the kind of experiment: GRK2 binders displacing RNA aptamer, biochemical, validation, human GRK2, bead flow cytometry (AID 488806;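 active means aptamer binding inhibition above 30%, about 3 SD of noise from non-fluorescent compounds; inactive means inhibition at or below 30%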). Conditions: bead-bound GRK2, FAM-aptamer displacement, at 10 µM, stronger effect = higher value.
Experiment [10] has as its target Beta-2 adrenergic receptor (Homo sapiens) (UniProt P07550). As to the kind of experiment: beta2AR agonists driving receptor internalization, pilot screen, cell-based, FAP fluorogen, flow cytometry, validation set (AID 504459;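 active means percent response above 42, roughly 3 SD of non-fluorescent test compounds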;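 further: agonist-driven loss of surface beta2AR via internalization measured by FAP dye flow cytometry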). Conditions: Am2.2-beta2AR cells, FAP surface receptor flow cytometry; at 10 µM; stronger effect = higher value.
For experiment [11], the target named is AP-2 complex subunit beta (Homo sapiens) (UniProt P63010). As to the kind of experiment: inhibitors of arrestin peptide binding to AP2, pilot screen, biochemical, validation set, GST-AP2 beads, flow cytometry (AID 504541;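 active means inhibition above 54%, about 3 SD of non-fluorescent compounds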;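 further: AP2 carries R879A mutation and is captured from E. coli lysate; bead-bound FITC arrestin peptide fluorescence measuring arrestin peptide binding to AP2; 0% = DMSO wells and 100% = excess unlabeled arrestin peptide control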). Conditions: FITC arrestin peptide, at 10 µM, stronger effect = higher value, AP2 beta2 appendage fragment, R879A mutant.
A short description of experiment [12]: yeast V-ATPase proton transport modulators, S. cerevisiae, pHLuorin, HTS validation (AID 504600; in the data active means response above about 15%;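 further: plate controls were DMSO for no effect and reference compound for full effect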). The following applies: S. cerevisiae pHLuorin cytosolic pH, at 10 µM, stronger effect = higher value.
The test system of experiment [13] is anti-desmoglein-3 scFv antibody binding to human DSG3. The experiment is described as follows: inhibitors of anti-DSG3 scFv binding to DSG3, pilot screen, biochemical, validation compound set, bead-based, flow cytometry (AID 588368;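 active means binding below the plate cutoff, the plate median minus 3 SD, with a reading above zero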;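 further: signal is the median channel fluorescence of bead-bound GFP antibody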). Conditions: Protein G beads, DSG3-Fc, scFv-GFP binding, at 10 µM, stronger effect = lower value.
Experiment [14] in a line: inhibitors of fungal efflux pumps CDR1, CDR2, MDR1, pilot screen, validation compound set, multiplex, phenotypic (AID 588506;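 active means efflux inhibition above 0.42, the validation set average plus 4 SD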;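 further: Nile Red retained in cells so higher fluorescence means more efflux inhibition; 0 = negative control wells and 1 = enniatin B 25 µM full block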). Conditions: S. cerevisiae pump-expressing triplex, Nile Red efflux flow cytometry; at 10 µM; stronger effect = higher value; the pumps come from Candida albicans.
The target in experiment [15] is ATP-binding cassette sub-family B member 6 (Homo sapiens) (UniProt Q9NP58). The experiment is described as follows: ABCB6 transporter inhibitors, pilot screen, K562-ABCB6 cells, flow cytometry, validation set (AID 588550;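 active means inhibition above the screen-wide mean plus 3 SD, about 51%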;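 further: 0% = DMSO wells and 100% = benzethonium chloride 70 µM positive control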). Conditions: K562-ABCB6 porphyrin accumulation, 1 h, at 10 µM, stronger effect = higher value.
Experiment [16] can be described thus: promoters of myeloid differentiation in arrested cells, primary screen, cell-based, GFP/MAC1 double positive, flow cytometry, validation set (AID 588685;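 active means differentiation response of at least 50%, scaled between solvent and reference control, from cells with both markers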;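 further: compound exposure lasts four days before antibody staining and flow analysis; 0% = DMSO wells and 100% = 5 µM fulvestrant positive control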). The following applies: ER-HoxA9 marrow cells, stronger effect = higher value, normalized: vehicle 0, fulvestrant 100.
The target in experiment [17] is Integrin beta-1 (Homo sapiens) + Integrin alpha-4 (Homo sapiens) (UniProt P13612+P05556). As to the kind of experiment: inhibition of HUTS-21 binding to VLA-4, pilot screen, VLA-4 allosteric modulator project, U937 cells, HUTS-21 mAb, flow cytometry, validation set (AID 2674;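 active means inhibition above 50%, about 3 SD of the validation set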;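 further: antibody binding induced by the VLA-4 ligand LDV present at three times its Kd; 0% = LDV ligand with antibody and no compound and 100% = antibody without LDV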). Conditions: HUTS-21 LIBS mAb binding, at 6.7 µM, stronger effect = higher value, binding induced by LDV ligand.
Sequence of Integrin beta-1 (Homo sapiens) + Integrin alpha-4 (Homo sapiens) (P05556 whole entry, looked up): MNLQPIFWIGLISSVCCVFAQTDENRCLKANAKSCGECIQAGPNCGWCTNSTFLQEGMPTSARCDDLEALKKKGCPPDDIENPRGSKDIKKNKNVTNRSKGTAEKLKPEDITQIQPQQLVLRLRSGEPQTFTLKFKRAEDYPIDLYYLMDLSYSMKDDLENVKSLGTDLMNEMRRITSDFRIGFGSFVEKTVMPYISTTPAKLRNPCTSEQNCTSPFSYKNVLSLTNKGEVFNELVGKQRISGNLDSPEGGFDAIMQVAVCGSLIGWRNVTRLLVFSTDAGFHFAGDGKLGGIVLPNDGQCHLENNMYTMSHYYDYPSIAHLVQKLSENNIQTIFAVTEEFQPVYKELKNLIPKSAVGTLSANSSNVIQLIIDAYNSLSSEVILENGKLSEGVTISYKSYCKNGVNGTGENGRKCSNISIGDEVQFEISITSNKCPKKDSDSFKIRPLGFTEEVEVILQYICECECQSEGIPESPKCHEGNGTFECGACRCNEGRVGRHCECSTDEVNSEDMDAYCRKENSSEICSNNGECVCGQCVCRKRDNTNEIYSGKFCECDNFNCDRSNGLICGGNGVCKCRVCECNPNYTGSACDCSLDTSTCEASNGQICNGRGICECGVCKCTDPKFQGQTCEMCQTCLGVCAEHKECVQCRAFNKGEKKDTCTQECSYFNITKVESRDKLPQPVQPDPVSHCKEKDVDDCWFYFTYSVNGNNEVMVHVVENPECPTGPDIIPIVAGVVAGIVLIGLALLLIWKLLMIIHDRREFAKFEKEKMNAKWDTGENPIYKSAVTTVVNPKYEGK
Sequence of Integrin beta-1 (Homo sapiens) + Integrin alpha-4 (Homo sapiens) (P13612 whole entry, looked up): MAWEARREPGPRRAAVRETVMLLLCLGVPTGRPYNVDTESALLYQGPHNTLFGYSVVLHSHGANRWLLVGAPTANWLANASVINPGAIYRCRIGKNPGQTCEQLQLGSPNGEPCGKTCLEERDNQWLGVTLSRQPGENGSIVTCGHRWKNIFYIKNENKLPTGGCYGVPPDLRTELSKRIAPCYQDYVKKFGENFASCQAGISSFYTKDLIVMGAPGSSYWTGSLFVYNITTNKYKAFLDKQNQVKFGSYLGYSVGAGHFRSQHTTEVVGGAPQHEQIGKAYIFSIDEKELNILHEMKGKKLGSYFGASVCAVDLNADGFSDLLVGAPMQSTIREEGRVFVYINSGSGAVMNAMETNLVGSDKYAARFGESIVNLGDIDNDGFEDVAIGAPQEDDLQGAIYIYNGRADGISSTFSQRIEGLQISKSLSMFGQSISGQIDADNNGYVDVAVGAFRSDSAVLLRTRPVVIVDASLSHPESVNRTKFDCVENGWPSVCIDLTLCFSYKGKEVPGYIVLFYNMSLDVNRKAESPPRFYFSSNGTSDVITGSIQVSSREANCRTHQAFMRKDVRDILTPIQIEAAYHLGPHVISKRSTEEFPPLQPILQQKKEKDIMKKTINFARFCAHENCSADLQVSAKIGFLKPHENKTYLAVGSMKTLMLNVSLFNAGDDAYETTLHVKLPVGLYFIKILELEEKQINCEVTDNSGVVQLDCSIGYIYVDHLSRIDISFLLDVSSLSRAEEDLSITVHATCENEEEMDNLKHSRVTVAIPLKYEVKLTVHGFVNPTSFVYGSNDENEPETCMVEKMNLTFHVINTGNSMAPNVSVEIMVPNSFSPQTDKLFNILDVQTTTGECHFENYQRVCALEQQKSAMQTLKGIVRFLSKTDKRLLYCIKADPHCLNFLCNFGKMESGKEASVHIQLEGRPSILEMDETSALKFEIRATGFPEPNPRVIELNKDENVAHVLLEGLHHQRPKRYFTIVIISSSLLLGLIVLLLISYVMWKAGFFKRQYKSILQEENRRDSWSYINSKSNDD

Sequence of ATP-binding cassette sub-family B member 6 (Homo sapiens) (Q9NP58 whole entry, looked up): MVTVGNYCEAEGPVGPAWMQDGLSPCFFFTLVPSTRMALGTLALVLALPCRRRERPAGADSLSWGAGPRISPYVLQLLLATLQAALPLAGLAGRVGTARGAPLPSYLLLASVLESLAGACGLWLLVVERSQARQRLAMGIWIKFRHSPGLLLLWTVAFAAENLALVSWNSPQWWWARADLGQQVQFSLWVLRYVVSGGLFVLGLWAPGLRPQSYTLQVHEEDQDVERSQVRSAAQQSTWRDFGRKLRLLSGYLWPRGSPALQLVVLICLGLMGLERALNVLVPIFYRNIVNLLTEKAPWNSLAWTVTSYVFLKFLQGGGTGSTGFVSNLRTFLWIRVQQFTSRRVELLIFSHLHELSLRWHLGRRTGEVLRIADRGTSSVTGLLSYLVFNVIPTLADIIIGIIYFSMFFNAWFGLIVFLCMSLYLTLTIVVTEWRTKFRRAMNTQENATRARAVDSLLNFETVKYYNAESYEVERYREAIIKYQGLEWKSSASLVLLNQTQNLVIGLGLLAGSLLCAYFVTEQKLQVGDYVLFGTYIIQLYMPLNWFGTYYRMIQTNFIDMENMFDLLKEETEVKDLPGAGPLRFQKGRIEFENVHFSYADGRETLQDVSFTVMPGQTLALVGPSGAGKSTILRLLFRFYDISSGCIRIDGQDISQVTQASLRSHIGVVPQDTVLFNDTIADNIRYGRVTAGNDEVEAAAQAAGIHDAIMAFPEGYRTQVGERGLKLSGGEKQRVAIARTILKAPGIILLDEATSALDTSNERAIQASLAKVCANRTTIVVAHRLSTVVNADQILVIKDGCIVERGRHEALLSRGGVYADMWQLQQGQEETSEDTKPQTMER
Sequence of AP-2 complex subunit beta (Homo sapiens) (P63010 whole entry, looked up, the tested form may be a part, one chain of several): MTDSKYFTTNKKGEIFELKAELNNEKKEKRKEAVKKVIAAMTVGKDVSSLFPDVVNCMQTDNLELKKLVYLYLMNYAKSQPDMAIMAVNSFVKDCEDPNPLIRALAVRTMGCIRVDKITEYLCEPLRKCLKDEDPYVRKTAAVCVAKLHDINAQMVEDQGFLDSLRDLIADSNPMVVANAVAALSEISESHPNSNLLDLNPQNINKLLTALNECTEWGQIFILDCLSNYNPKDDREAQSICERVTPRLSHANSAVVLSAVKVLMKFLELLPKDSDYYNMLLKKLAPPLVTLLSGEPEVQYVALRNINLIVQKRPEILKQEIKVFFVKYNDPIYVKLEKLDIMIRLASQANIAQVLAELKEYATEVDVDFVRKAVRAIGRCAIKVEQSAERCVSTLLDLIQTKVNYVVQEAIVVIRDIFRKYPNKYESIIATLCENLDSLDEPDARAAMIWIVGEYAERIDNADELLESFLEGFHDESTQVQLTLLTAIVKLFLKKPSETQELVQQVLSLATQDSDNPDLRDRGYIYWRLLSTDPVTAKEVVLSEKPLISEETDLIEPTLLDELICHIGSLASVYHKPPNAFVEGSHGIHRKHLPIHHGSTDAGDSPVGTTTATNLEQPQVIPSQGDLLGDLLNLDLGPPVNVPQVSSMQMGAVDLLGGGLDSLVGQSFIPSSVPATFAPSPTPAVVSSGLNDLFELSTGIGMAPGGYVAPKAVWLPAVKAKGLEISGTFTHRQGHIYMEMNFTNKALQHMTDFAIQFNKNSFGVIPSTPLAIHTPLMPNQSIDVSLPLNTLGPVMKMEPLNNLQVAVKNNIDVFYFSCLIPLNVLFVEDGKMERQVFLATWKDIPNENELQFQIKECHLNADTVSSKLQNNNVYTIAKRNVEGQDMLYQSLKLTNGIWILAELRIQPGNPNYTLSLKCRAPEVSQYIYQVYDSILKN
Sequence of Beta-adrenergic receptor kinase 1 (Homo sapiens) (P25098 whole entry, looked up): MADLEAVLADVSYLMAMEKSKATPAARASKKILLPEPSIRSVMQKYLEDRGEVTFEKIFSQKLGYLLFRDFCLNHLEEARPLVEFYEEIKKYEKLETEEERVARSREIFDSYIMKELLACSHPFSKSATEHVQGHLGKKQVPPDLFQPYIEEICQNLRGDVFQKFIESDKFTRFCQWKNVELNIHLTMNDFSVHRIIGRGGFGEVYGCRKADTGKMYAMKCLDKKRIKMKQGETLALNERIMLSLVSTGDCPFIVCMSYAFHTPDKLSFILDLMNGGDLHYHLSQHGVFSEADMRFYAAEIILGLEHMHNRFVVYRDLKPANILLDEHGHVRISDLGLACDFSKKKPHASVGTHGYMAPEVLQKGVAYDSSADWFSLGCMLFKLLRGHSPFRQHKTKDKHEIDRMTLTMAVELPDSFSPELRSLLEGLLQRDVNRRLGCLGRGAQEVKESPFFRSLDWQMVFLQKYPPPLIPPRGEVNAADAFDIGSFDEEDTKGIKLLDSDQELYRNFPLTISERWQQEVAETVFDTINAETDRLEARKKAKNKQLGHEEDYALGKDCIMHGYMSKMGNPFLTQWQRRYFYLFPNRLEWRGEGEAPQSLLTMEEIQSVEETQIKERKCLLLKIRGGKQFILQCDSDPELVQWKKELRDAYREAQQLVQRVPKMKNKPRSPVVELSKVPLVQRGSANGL
Sequence of Beta-2 adrenergic receptor (Homo sapiens) (P07550 whole entry, looked up): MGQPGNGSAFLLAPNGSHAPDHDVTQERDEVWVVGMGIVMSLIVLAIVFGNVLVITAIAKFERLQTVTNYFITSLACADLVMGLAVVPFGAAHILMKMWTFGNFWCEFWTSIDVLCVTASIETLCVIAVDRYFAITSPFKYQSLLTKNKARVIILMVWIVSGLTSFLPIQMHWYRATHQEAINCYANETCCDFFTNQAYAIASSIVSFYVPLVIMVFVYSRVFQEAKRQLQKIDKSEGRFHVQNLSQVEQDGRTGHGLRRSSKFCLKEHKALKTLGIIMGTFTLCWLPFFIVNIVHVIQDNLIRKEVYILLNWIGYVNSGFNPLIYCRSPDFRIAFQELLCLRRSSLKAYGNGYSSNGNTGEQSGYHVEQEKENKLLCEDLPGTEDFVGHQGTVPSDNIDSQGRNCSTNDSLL

`Clc1cccc(CN2COc3c(cc(Cl)c4cccnc34)C2)c1`: the GFP response vs DMSO in experiment [1] is 127% (inactive); in [2], 130% (inactive); in experiment [3] it was 101% (inactive); in experiment [4], 95% (inactive). Moreover, in experiment [5], the percent response vs DMSO is 95.3% (inactive). Also, the fluorescence change (kMESF span) in experiment [6] is 1.92 (inactive).
In the case of `CC(C)[C@@H]1COC(c2cccc(C3=N[C@H](C(C)C)CO3)c2)=N1`, the GFP response vs DMSO in [1] was 99% (inactive); in experiment [2] it was 98.2% (inactive); in experiment [3], 101% (inactive); in experiment [4] it was 97.2% (inactive). In addition, the percent response vs DMSO in experiment [5] was 95.8% (inactive).
As for `Cc1ccc(S/C(=N\S(=O)(=O)c2ccc(Cl)cc2)c2ccccc2)cc1`, the GFP response vs DMSO in experiment [1] is 101% (inactive); in experiment [2], 105% (inactive); in experiment [3], 98% (inactive); in experiment [4], 107% (inactive). Further, the percent response vs DMSO in experiment [5] was 99.1% (inactive).
In turn, `Oc1ccc(Cl)cc1Cc1cc(Cl)ccc1O` returned a double positive events in experiment [7] of 63.4%. For the same compound, the vesicle binding response in experiment [7] is 194% (inactive). Further, the superoxide response (% of plate) in experiment [8] was 110% (inactive). For the same compound, in experiment [9], the aptamer binding inhibition is 3% (inactive). In addition, the response in [10] is 17.5% (inactive); in [12], 0.73% (inactive). Further, the inhibition in [11] is 24.9% (inactive); in experiment [15], 11% (inactive). The binding (% of control) in [13] is 108% (inactive). Also, the efflux inhibition (fraction of control) in experiment [14] is -0.04 (inactive). In experiment [16], the differentiation response is 4.2% (inactive).
With `CS(=O)(=O)Oc1ccc2c(c1)O/C(=C\C=C\c1ccccc1)C2=O`, in experiment [7], the double positive events was determined as 64.8%. The vesicle binding response in [7] is 247% (inactive). In addition, the inhibition in experiment [17] is -40.9% (inactive); in [11], 27.4% (inactive); in experiment [15], -22% (inactive). Besides, the aptamer binding inhibition in experiment [9] was 4% (inactive). The response in experiment [10] is 26.6% (inactive); in experiment [12], -12.2% (inactive). The binding (% of control) in experiment [13] is 88.2% (inactive). The efflux inhibition (fraction of control) in experiment [14] is -0.14 (inactive). Besides, in experiment [16], the differentiation response is 30.5% (inactive).
Consider `CC(Oc1ccc2ccccc2c1)C(=O)NNC(=S)NC(=O)c1ccco1` (stereo unspecified), for which the GFP response vs DMSO in experiment [1] was 312% (active); in [2], 175% (active); in experiment [3] it was 101% (inactive); in experiment [4], 187% (active). For the same compound, the percent response vs DMSO in [5] was 112% (inactive). For the same compound, the fluorescence change (kMESF span) in experiment [6] was 2.02 (inactive).
`CNc1nc(N(C)C)nc(N(C)C)n1`: the double positive events in experiment [7] worked out at 62.1%. Besides, the vesicle binding response in [7] was 64.3% (inactive). In addition, the inhibition in experiment [17] was -2.53% (inactive); in experiment [11], 14.9% (inactive); in experiment [15], 11% (inactive). The aptamer binding inhibition in experiment [9] was -1% (inactive). The results for the response in [10] and in [12] were 8.29% (inactive) and 3.55% (inactive), respectively. Moreover, in [13], the binding (% of control) is 107% (inactive). Further, the efflux inhibition (fraction of control) in experiment [14] is 0.92 (active). Besides, in experiment [16], the differentiation response is 41.3% (inactive).
For `COC(=O)C[n+]1cccc2ccccc21`, the GFP response vs DMSO in [1] is 106% (inactive); in experiment [2] it was 103% (inactive); in experiment [3], 100% (inactive); in experiment [4], 118% (inactive). The percent response vs DMSO in experiment [5] was 105% (inactive).
The matching figures for `O=C(COc1cccnc1[N+](=O)[O-])Nc1ccc(Cl)cc1F`: 99.2% (inactive), 101% (inactive), 99.5% (inactive), 103% (inactive) and 97.4% (inactive).
Regarding `Cc1ccc2nc(N(CCN(C)C)C(=O)C3=COCCO3)sc2c1`, the GFP response vs DMSO was 102% (inactive) in experiment [1], 105% (inactive) in experiment [2], 98.9% (inactive) in [3] and 103% (inactive) in experiment [4]. Besides, in experiment [5], the percent response vs DMSO was 104% (inactive).
Consider `CCOC(=O)c1cnc(SCC(=O)NCc2ccco2)nc1N`, for which the GFP response vs DMSO is 99.2% (inactive) in experiment [1], 97.8% (inactive) in [2], 96.8% (inactive) in experiment [3] and 111% (inactive) in experiment [4]. Besides, the percent response vs DMSO in experiment [5] was 95.9% (inactive).
In turn, `CCOc1ccccc1C(=O)NCCC(=O)O` came in with a double positive events in experiment [7] of 60.3%. For the same compound, the vesicle binding response in experiment [7] was 64.9% (inactive). In addition, the results for the inhibition in experiment [17], in experiment [11] and in experiment [15] were -17.1% (inactive), 19.4% (inactive) and 13% (inactive), respectively. In addition, the aptamer binding inhibition in experiment [9] was 1% (inactive). Also, the response in experiment [10] is 12.6% (inactive); in experiment [12], 1.48% (inactive). In addition, the binding (% of control) in experiment [13] is 105% (inactive). Besides, the efflux inhibition (fraction of control) in experiment [14] was 0.92 (active). In experiment [16], the differentiation response was 16.9% (inactive).
In the case of `Cc1cc(C)c2nc3nc(C)cc(C)c3c(N)c2c1`, the GFP response vs DMSO in experiment [1] was 99% (inactive); in [2] it was 103% (inactive); in experiment [3] it was 76.7% (inactive); in experiment [4] it was 93.9% (inactive). The percent response vs DMSO in experiment [5] was 75.9% (inactive).
On to `COc1ccc(C)cc1NC(=O)CSc1nc(SC)ns1`, for which the GFP response vs DMSO was 97.2% (inactive) in experiment [1], 97.8% (inactive) in experiment [2], 100% (inactive) in experiment [3] and 102% (inactive) in [4]. Moreover, in [5], the percent response vs DMSO is 100% (inactive).

Usually inhibition stands for the relative decrease from the control value, in per cent.
